Compounds without any hit were thinned out: in the full panel of roughly 83,000, 20% have a hit.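 Cell lines were cultured in 96-well plates, exposed to a single compound concentration, and assessed for percent growth 48 hours later.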 Unmarked numbers belong to inactive results. The source made the active and inactive calls. The calls were made as follows: active = growth percent below 10; inactive = the rest.

This assay has as its system HL-60(TB) leukemia. Kind of assay: NCI-60 one-dose screen, 48 h (100 = growth as untreated, 0 = no growth, -100 = all killed). Particulars: 10 µM unless noted.
Turning to `CCOC(=O)c1noc2c1CCc1cn(Cc3cc(OC)cc(OC)c3)cc1-2`, the growth is 77.1%.
For `COc1cc2nnn3c4ncccc4c(N=O)c3c2cc1OC` the value was -31.5% (active); for `C=C1C(=O)OC2CC1C(OC(C)=O)C/C(C)=C/CC/C(C)=C\CCC2(C)O` (centres undefined), -51.9% (active); for `CC1CC(C)/C(=N/NC(N)=O)C(C(O)CC2CCC(=O)NC2=O)C1` (centres undefined), 40.1%.
For `CC(=O)N1CCN(c2ccc(OCC3CO[C@](Cn4ccnc4)(c4ccc(Cl)cc4Cl)O3)cc2)CC1` (some centres undefined) the value was 56.5%.
For `Clc1ccc(/C=C/c2nc(N3CCOCC3)c3nc(Cl)c(Cl)cc3n2)cc1` the value was 98.4%.
As for `Fc1[nH]nc2ccc([C@@H]3Nc4ccc5[nH]ncc5c4[C@H]4C5CCC(C5)[C@@H]34)cc12` (some centres undefined), the growth is 14.4%.
For `[O-][N+](=Nc1cccc(Cl)c1)c1cccc(Cl)c1` the value was 132%; for `CCCCC1Nc2nc(SC)n(C)c(=O)c2CN(Cc2ccccc2)C1=O` (centres undefined), 111%.
For `COc1ccc(/C=C/C(=O)c2c(O)c(C)c(O)c3c2OC2=CC(O)=C(C(C)=O)C(=O)[C@]23C)cc1` the value was -34.6% (active); for `Cc1ccc(S(=O)(=O)Nc2cccc3[nH]c(C(F)(F)F)nc23)cc1`, 0.648% (active); for `Cc1[nH]c(C(=O)Nc2ccc(C(N)=O)cc2OC(C)C)c(Cl)c1Cl`, 97.1%.
For `O=C(Nc1cccc(-n2ccc3c(NC(=O)c4ccccc4)nccc32)c1)Nc1ccc(Cl)c(C(F)(F)F)c1` the value was -22.8% (active).
For `C=C1C(=O)O[C@H]2[C@H]1CC/C(COC(=O)NCc1ccc(Cn3c(=O)sn(CCCl)c3=O)cc1)=C\CC[C@@]1(C)O[C@@H]21`, the growth is -21.4% (active).
For `CS(=O)(=O)Nc1cc(-c2ccc3ncnc(Nc4cccc(Cl)c4)c3c2)cnc1Cl` the value was 2.67% (active); for `COc1ccccc1C(=O)O/N=C(\N)Cc1cccc2ccccc12`, 96.3%; for `C#CCNC(=O)[C@]1(C)CCC[C@@]2(C)[C@H]1CC=C1C=C(C(C)C)CC[C@@H]12`, 131%.
For `C=C1CC[C@@H]2[C@](C)(COC(C)=O)[C@H](OC(C)=O)CC[C@@]2(C)[C@@H]1CC(Nc1ccc(S(=O)(=O)Nc2ccc(Cl)nn2)cc1)C1=CCOC1=O` (some centres undefined) the value was -17.5% (active); for `CC(C)(C)c1cc(C(=O)Nc2ccccc2C(=O)NCCN)cc(C(C)(C)C)c1`, -51.8% (active).
For `Cc1c2cnccc2c(C)c2c1c1cc(CO)ccc1n2C` the value was -20% (active).
On to `O=C(N=C1C(=O)C2(CCCCC2)C2(N=C(c3ccccc3)OC2=O)C12CCCCC2)c1ccccc1` (centres undefined), for which the growth was 71.8%.
For `CC(=O)c1cc2c(N)c(C(=O)Nc3cccc(Cl)c3)sc2nc1C` the value was 48.9%; for `O=[N+]([O-])c1ccc(Oc2cccc(C(F)(F)F)c2)c([N+](=O)[O-])c1`, 14.3%.
For `O=S1(=O)NCCCN1CCNc1nccc(-c2c(-c3cccc(O)c3)nc3sccn23)n1` the value was 73.3%.
For `NNC(=O)Cc1ccccc1` the value was 73.1%; for `O=[N+]([O-])c1cccc(C(c2ccccc2)c2ccccc2)c1`, 88.9%; for `Oc1c(Cl)cc(Cl)c2ccc(CN3CCNCC3)nc12`, 44.1%.
For the compound `COc1cccc(/C=C2\SC(=Nc3ccc(NC(C)=O)cc3)NC2=O)c1OC`, the growth is 101%.
As to `O=C(O)c1cc(C(F)(F)F)cc(C(F)(F)F)c1`, the growth is 88.2%.
In the case of `COc1cc(Cl)cc(-c2nn(C(=O)NS(=O)(=O)c3ccccc3)cc2-c2ccncc2)c1`, the growth was 94.3%.
As to `O=[N+]([O-])c1ccc2c(c1)Cc1ccccc1-2`, the growth was 87%.
Consider `C/C(=N\NC(=O)CC#N)c1cc2cc(Cl)ccc2o1`, for which the growth was 99.4%.
For `C=CC[C@]1(O)CC[C@H]2[C@@H]3CCc4cc(O)ccc4[C@H]3CC[C@@]21C` the value was 75.1%; for `NC(=NCCCOc1ccc(Cl)cc1)Nc1ccc(C(F)(F)F)cc1`, 94.4%.
For `COc1ccc(C(=O)C/C(=C\c2ccc(Cl)cc2)C(=O)NCc2ccccc2)cc1` the value was 73.8%; for `COc1ccc(-n2c(COc3ccc(F)cc3)n[nH]c2=S)cc1`, 126%; for `CS(=O)(=O)Nc1ccc(Nc2c3ccccc3nc3cc(N)ccc23)cc1`, 5.48% (active).
For the compound `O=C1c2ccccc2C2(c3ccc(O)cc3)c3ccccc3Oc3cccc1c32` (centres undefined), the growth is 1.45% (active).
For `COc1ccc(Cn2cc3c(c2)-c2oncc2CC3)cc1OC` the value was 2.83% (active).

For the origin of these results see PubChem BioAssay (NCI).
